Measurements reported in PubChem BioAssay.
For part of these data: Results with a measured potency or affinity are listed apart. The source made the active and inactive calls. Unless noted, no rule for the calls is given here.

Experiments:
[1] = antimalarial activity against Dd2 strain (AID 2302;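 active = growth inhibition above 50% at the single 2 µM test dose, taken to imply half-maximal potency below 2 µM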;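 also: 0% = DMSO untreated growth and 100% = chloroquine plus artemisinin killed control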); conditions: P. falciparum Dd2 in RBCs, LDH growth readout, 72 h; at 2 µM; hits give high values
[2] = HepG2 cytotoxicity, primary screen, cytotoxicity control for P. falciparum antimalarial project, cell-based, ATP luminescence (AID 2303;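 active = inhibition above 50%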;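 also: 0% = DMSO wells and 100% = digitonin-killed cells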); conditions: HepG2 viability, 24-48 h, at 10 µM, hits give high values
[3] = molecular target: L-lactate dehydrogenase (Plasmodium falciparum (isolate CDC / Honduras)) (UniProt Q27743); assay: PfLDH activity inhibition – cell lysate, 3D7 strain, counter-screen for P. falciparum growth inhibition project (AID 2304);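 also: 0% = vehicle and 100% = reference inhibitor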; conditions: P. falciparum 3D7 crude extract, LDH APAD/NBT absorbance; at 2 µM; hits give high values
[4] = inhibition of 3D7 malaria parasite growth – strain 3D7 (AID 2306);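 also: 0% = DMSO wells and 100% = chloroquine plus artemisinin control wells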; conditions: P. falciparum 3D7 erythrocytic growth, LDH absorbance, 72 h; at 2 µM; hits give high values
[5] = molecular target: Calcium-dependent protein kinase 1 (Plasmodium falciparum (isolate 3D7)) (UniProt P62344); assay: PfCDPK1 kinase inhibitors, biochemical, TCAMS library (AID 1159585; cut-off not given, nearly all actives have IC50 up to about 0.98 µM;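 also: inhibitors leave more ATP so luminescence rises with inhibition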); conditions: recombinant PfCDPK1, Kinase-Glo ATP depletion luminescence
[6] = molecular target: Plasmodium falciparum protein kinase 6 (PK6, PF3D7_1337100) (UniProt Q8IDW1); assay: PfPK6 kinase inhibitors, biochemical, TCAMS library (AID 1159586); conditions: recombinant PfPK6, Kinase-Glo ATP depletion luminescence
[7] = molecular target: Protein kinase 7 (PK7), Plasmodium falciparum 3D7 (PF3D7_0213400) (UniProt Q7YTF7); assay: inhibition of Plasmodium PK7 catalytic activity – biochemical, TCAMS antimalarial set, Kinase-Glo luminescence (AID 1159587); conditions: recombinant PfPK7, Kinase-Glo ATP depletion luminescence
[8] = molecular target: Calcium-dependent protein kinase 4 (Plasmodium falciparum (isolate 3D7)) (UniProt Q8IBS5); assay: PfCDPK4 kinase inhibitors, biochemical, TCAMS library (AID 1159588; cut-off not given, nearly all actives have IC50 up to about 0.91 µM); conditions: recombinant PfCDPK4, Kinase-Glo ATP depletion luminescence
Calcium-dependent protein kinase 4 (Plasmodium falciparum (isolate 3D7)), sequence (Q8IBS5 whole entry, looked up): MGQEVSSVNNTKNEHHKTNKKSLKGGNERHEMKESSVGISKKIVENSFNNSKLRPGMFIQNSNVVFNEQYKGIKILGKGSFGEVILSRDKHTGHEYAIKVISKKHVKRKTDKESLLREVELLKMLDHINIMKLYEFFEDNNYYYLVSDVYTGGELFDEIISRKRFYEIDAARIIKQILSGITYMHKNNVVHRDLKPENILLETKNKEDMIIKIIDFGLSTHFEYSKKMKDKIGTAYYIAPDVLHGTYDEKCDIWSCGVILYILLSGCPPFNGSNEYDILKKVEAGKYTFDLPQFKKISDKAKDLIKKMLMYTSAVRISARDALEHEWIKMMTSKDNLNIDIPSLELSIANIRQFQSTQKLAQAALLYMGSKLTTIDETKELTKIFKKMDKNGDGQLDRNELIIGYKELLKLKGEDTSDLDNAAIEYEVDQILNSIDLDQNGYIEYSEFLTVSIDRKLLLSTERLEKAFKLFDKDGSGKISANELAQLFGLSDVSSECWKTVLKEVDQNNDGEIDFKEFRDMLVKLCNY

Protein kinase 7 (PK7), Plasmodium falciparum 3D7 (PF3D7_0213400), sequence (Q7YTF7 1-343): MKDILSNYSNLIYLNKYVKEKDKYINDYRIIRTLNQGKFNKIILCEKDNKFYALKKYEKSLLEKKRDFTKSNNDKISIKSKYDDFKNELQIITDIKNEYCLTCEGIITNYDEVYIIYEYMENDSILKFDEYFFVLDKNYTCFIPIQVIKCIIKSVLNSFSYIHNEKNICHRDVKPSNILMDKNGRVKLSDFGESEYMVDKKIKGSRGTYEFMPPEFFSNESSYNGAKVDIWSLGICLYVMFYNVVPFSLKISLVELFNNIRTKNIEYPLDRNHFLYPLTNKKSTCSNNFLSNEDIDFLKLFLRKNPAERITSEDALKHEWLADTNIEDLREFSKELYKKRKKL
L-lactate dehydrogenase (Plasmodium falciparum (isolate CDC / Honduras)), sequence (Q27743 whole entry, looked up): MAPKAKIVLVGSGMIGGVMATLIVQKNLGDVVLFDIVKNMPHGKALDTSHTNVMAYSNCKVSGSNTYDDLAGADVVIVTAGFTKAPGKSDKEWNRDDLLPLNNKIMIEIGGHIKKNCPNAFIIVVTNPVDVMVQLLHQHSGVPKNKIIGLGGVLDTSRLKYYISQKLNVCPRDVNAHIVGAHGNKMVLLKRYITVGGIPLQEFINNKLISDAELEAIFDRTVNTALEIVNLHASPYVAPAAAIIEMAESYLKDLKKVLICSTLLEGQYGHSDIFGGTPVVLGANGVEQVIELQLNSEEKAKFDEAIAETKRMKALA
Calcium-dependent protein kinase 1 (Plasmodium falciparum (isolate 3D7)), sequence (P62344 whole entry, looked up): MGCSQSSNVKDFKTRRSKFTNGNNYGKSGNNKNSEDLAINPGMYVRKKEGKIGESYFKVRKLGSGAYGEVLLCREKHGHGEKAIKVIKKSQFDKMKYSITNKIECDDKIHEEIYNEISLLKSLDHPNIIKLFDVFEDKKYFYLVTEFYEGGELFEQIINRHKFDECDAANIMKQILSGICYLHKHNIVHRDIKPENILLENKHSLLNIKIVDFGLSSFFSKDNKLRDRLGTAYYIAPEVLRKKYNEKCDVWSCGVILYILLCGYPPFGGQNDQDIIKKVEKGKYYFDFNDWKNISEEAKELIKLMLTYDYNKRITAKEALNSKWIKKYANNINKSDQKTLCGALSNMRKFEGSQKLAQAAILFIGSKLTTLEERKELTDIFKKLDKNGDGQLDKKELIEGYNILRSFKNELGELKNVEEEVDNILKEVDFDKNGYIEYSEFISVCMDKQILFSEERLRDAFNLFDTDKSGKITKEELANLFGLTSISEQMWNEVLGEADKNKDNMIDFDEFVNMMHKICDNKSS
Plasmodium falciparum protein kinase 6 (PK6, PF3D7_1337100), sequence (Q8IDW1 1-305): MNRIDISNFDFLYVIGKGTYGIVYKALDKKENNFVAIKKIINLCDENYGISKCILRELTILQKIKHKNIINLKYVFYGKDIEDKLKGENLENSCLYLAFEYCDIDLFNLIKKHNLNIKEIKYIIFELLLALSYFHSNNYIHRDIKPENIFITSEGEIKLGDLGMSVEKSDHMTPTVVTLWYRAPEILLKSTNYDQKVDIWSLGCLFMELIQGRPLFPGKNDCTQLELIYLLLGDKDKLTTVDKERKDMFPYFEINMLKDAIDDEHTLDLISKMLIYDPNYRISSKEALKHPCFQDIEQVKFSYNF

CC(C)c1ccc(NC(=O)NCCCC2CCCN(CCCCCNC(=O)/C=C/c3ccc(Cl)c(Cl)c3)C2)cc1 (configuration not stated)
inactive: growth inhibition [1] 42% | inhibition [2] 25% | inhibition [3] -2% | outcome [5] | outcome [6] | outcome [7] | outcome [8]
active: growth inhibition [4] 90%

COc1cc2ccccc2c(OC)c1CNCCCCCCNCc1c(OC)cc2ccccc2c1OC
inactive: inhibition [3] 0% | outcome [5] | outcome [6] | outcome [7] | outcome [8]
active: growth inhibition [1] 91% | inhibition [2] 100% | growth inhibition [4] 93%

CC1(C)N=C(N)N=C(N)N1OCc1cc(Cl)c(Cl)cc1CON1C(N)=NC(N)=NC1(C)C
inactive: inhibition [2] 36% | inhibition [3] 4% | outcome [5] | outcome [6] | outcome [7] | outcome [8]
active: growth inhibition [1] 100% | growth inhibition [4] 98%

O=C(Nc1ccc(CCNCCCc2ccccc2)cc1)Nc1ccc(Cl)c(Cl)c1
inactive: inhibition [2] 33% | inhibition [3] -1% | outcome [5] | outcome [6] | outcome [7] | outcome [8]
active: growth inhibition [1] 99% | growth inhibition [4] 100%

COc1ccc2nccc([C@@H](O)CN3CCC(NCc4cc5c(Cl)cc(Cl)cc5[nH]4)CC3)c2c1
active: growth inhibition [1] 86% | inhibition [2] 93% | growth inhibition [4] 101%
inactive: inhibition [3] 4% | outcome [5] | outcome [6] | outcome [7] | outcome [8]

CN1CCCN(Cc2ccc(-c3ccc(NC(=O)c4ccc(C#N)cc4)cc3)cc2)CC1
inactive: growth inhibition [1] 28% | inhibition [2] 30% | inhibition [3] 4% | outcome [5] | outcome [6] | outcome [7] | outcome [8]
active: growth inhibition [4] 91%

Fc1ccc(Nc2ccnc3cc(-c4cccc(CNCCN5CCOCC5)c4)ccc23)c(Cl)c1
active: growth inhibition [1] 99% | growth inhibition [4] 100%
inactive: inhibition [2] 26% | inhibition [3] -1% | outcome [5] | outcome [6] | outcome [7] | outcome [8]

CCOC(=O)[C@H](Cc1cc([N+](=O)[O-])c(Oc2ccc(OC)c(Cc3ccc(OC)c(C(C)C)c3)c2)c([N+](=O)[O-])c1)NC(=O)C(F)(F)F
active: growth inhibition [4] 94%
inactive: growth inhibition [1] -3% | inhibition [2] 5% | inhibition [3] -3% | outcome [5] | outcome [6] | outcome [7] | outcome [8]

CN1CCC(Oc2ccc(NC(=O)c3ccc4c(=O)n(Cc5ccccc5)cnc4c3)cc2Cl)CC1
inactive: growth inhibition [1] 20% | inhibition [2] 23% | inhibition [3] 0% | outcome [5] | outcome [6] | outcome [7] | outcome [8]
active: growth inhibition [4] 95%

COc1ccc(CCc2ccc(-c3c(C)[nH]c(C)c(Cl)c3=O)cc2)cc1
active: growth inhibition [1] 97% | growth inhibition [4] 98%
inactive: inhibition [2] -3% | inhibition [3] 3% | outcome [5] | outcome [6] | outcome [7] | outcome [8]

CCN(CC)CCN(Cc1ccc(-c2ccc(C(F)(F)F)cc2)cc1)C(=O)Cn1c(CCc2ccc(F)c(F)c2)cc(=O)c2ccccc21
active: growth inhibition [4] 95%
inactive: growth inhibition [1] 26% | inhibition [2] 23% | inhibition [3] -1% | outcome [5] | outcome [6] | outcome [7] | outcome [8]

CCC(C)(C)NC(=O)C(c1cccc(OC)c1)N(C(=O)CNC(=O)c1cccs1)c1ccc2c(c1)OCCO2 (configuration not stated)
active: growth inhibition [1] 76% | growth inhibition [4] 100%
inactive: inhibition [2] -7% | inhibition [3] -7% | outcome [5] | outcome [6] | outcome [7] | outcome [8]

CCN(CC)CCCNc1nccc(N2CCc3ncnc(Nc4ccc(OCc5cccc(F)c5)c(Cl)c4)c3C2)n1
active: growth inhibition [1] 95% | inhibition [2] 100% | growth inhibition [4] 101%
inactive: inhibition [3] 7% | outcome [5] | outcome [6] | outcome [7] | outcome [8]

OC[C@H]1CCCN1CC#Cc1cc2c(Nc3ccc(OCc4cccc(F)c4)c(Cl)c3)ncnc2s1
active: growth inhibition [4] 89%
inactive: growth inhibition [1] 6% | inhibition [2] 13% | inhibition [3] -2% | outcome [5] | outcome [6] | outcome [7] | outcome [8]

CCOc1ccccc1C1CCN(CCCCNC(=O)c2ccc(NC(=O)c3ccc(Cl)cc3)cc2)CC1
inactive: growth inhibition [1] 27% | inhibition [2] 13% | inhibition [3] 1% | outcome [5] | outcome [6] | outcome [7] | outcome [8]
active: growth inhibition [4] 95%

CS(=O)(=O)N(c1cccc(F)c1)c1cc(C(=O)N[C@@H](Cc2ccccc2)[C@H](O)CNCc2cccc(C(F)(F)F)c2)cc(N2CCCC2=O)c1
active: growth inhibition [1] 92% | growth inhibition [4] 98%
inactive: inhibition [2] 14% | inhibition [3] 1% | outcome [5] | outcome [6] | outcome [7] | outcome [8]

O=C(Nc1ccc(OC2CCN(Cc3ccc(F)cc3)C2)c(Cl)c1)c1ccsc1 (configuration not stated)
active: growth inhibition [1] 95% | growth inhibition [4] 98%
inactive: inhibition [2] 26% | inhibition [3] -3% | outcome [5] | outcome [6] | outcome [7] | outcome [8]

COc1ccc2nc(C)cc(NN=Cc3cccc([N+](=O)[O-])c3)c2c1
active: growth inhibition [1] 97% | growth inhibition [4] 102%
inactive: inhibition [2] 6% | inhibition [3] 7% | outcome [5] | outcome [6] | outcome [7] | outcome [8]

CN(C)C(CNC(=O)c1cc(-c2ccncc2)c(-c2cc3ccccc3[nH]2)o1)c1ccccc1 (configuration not stated)
inactive: inhibition [2] 3% | inhibition [3] -2% | outcome [5] | outcome [6] | outcome [7] | outcome [8]
active: growth inhibition [1] 62% | growth inhibition [4] 96%

OC(CNCc1ccccc1OCc1ccccc1)c1cccc(C(F)(F)F)c1 (configuration not stated)
inactive: inhibition [2] 12% | inhibition [3] -2% | outcome [5] | outcome [6] | outcome [7] | outcome [8]
active: growth inhibition [1] 99% | growth inhibition [4] 99%

CCCN1CCC2(CC1)NC(C(=O)NCCC(C)C)Cc1c2[nH]c2cc(Cl)ccc12 (configuration not stated)
active: growth inhibition [4] 86%
inactive: growth inhibition [1] 0% | inhibition [2] 13% | inhibition [3] -3% | outcome [5] | outcome [6] | outcome [7] | outcome [8]

COc1cccc2cc(C(=O)N[C@@H](CC(C)C)C(=O)N[C@H](/C=N/N3C(=O)CN(Cc4ccccc4)C3=O)CCc3ccccc3)oc12
active: growth inhibition [1] 52% | growth inhibition [4] 85%
inactive: inhibition [2] 14% | inhibition [3] -1% | outcome [5] | outcome [6] | outcome [7] | outcome [8]

CN(C)Cc1cccc(-c2ccc3ccnc(N)c3c2)c1
active: growth inhibition [1] 74% | growth inhibition [4] 99%
inactive: inhibition [2] 21% | inhibition [3] 3% | outcome [5] | outcome [6] | outcome [7] | outcome [8]

c1cc(CN2CCN(c3ccncc3)CC2)cc(-c2ccc(-c3nc4ccccc4[nH]3)cc2)c1
active: growth inhibition [1] 100% | inhibition [2] 60% | growth inhibition [4] 100%
inactive: inhibition [3] -11% | outcome [5] | outcome [6] | outcome [7] | outcome [8]

O=[N+]([O-])c1ccccc1C=NNc1ccnc2cc(Cl)ccc12
active: growth inhibition [1] 89% | growth inhibition [4] 101%
inactive: inhibition [2] -5% | inhibition [3] 3% | outcome [5] | outcome [6] | outcome [7] | outcome [8]

CN(CCCN(C)c1cc(NC(=O)c2ccc(F)cc2)ccn1)Cc1cccc(O)c1
inactive: growth inhibition [1] 0% | inhibition [2] 2% | inhibition [3] 1% | outcome [5] | outcome [6] | outcome [7] | outcome [8]
active: growth inhibition [4] 90%

CC(C)(CNC(=O)/C=C/c1ccc(C(F)(F)F)cc1)CNc1cc(=O)c2ccccc2[nH]1
inactive: growth inhibition [1] 27% | inhibition [2] -1% | inhibition [3] -6% | outcome [5] | outcome [6] | outcome [7] | outcome [8]
active: growth inhibition [4] 95%

C[C@@H]1CN(c2ccc3occ(C(=O)Nc4ccc(-c5ccncc5)c(Cl)c4)c3c2)C[C@H](C)N1C
inactive: inhibition [2] 14% | inhibition [3] -4% | outcome [5] | outcome [6] | outcome [7] | outcome [8]
active: growth inhibition [1] 96% | growth inhibition [4] 100%

Fc1cccc(Nc2nc(NCCc3ccc(Cl)cc3)nc(Nc3cccc(F)c3)n2)c1
inactive: growth inhibition [1] 30% | inhibition [2] -3% | inhibition [3] 6% | outcome [5] | outcome [6] | outcome [7] | outcome [8]
active: growth inhibition [4] 93%

c1ccc(C2CCC(N3CCC(N4CCN(c5ccccc5)CC4)CC3)CC2)cc1 (configuration not stated)
active: growth inhibition [4] 97%
inactive: growth inhibition [1] 34% | inhibition [2] 6% | inhibition [3] -3% | outcome [5] | outcome [6] | outcome [7] | outcome [8]

CC1(C)CCC(=Cc2ccc(Cl)cc2)CC1(O)Cn1ccnc1 (configuration not stated)
inactive: inhibition [2] 0% | inhibition [3] -4% | outcome [5] | outcome [6] | outcome [7] | outcome [8]
active: growth inhibition [1] 74% | growth inhibition [4] 99%

CCCCCCCn1c(=N)n(CC(O)c2ccc(Cl)c(Cl)c2)c2ccccc21 (configuration not stated)
active: growth inhibition [1] 100% | inhibition [2] 99% | growth inhibition [4] 98%
inactive: inhibition [3] 2% | outcome [5] | outcome [6] | outcome [7] | outcome [8]

CCOc1ccccc1[C@H]1[C@H](C(=O)C(C)(C)C)N2c3ccc(Br)cc3C=CC2C12C(=O)c1ccccc1C2=O (some centres not stated)
active: growth inhibition [1] 94% | growth inhibition [4] 95%
inactive: inhibition [2] 17% | inhibition [3] 1% | outcome [5] | outcome [6] | outcome [7] | outcome [8]

CSc1cccc(NC(=O)c2cc3ccccc3oc2=O)c1
active: growth inhibition [1] 75% | growth inhibition [4] 92%
inactive: inhibition [2] -4% | inhibition [3] 4% | outcome [5] | outcome [6] | outcome [7] | outcome [8]

O=C(C=Cc1ccc(F)cc1)NC1CCC(CCN2CCc3ccc(-c4cnccn4)cc3CC2)CC1 (configuration not stated)
active: growth inhibition [1] 65% | growth inhibition [4] 99%
inactive: inhibition [2] 32% | inhibition [3] 1% | outcome [5] | outcome [6] | outcome [7] | outcome [8]

COc1cc(NC(=O)c2cccs2)c(OC)cc1NC(=O)Nc1cccc(Cl)c1
inactive: growth inhibition [1] 10% | inhibition [2] 5% | inhibition [3] -3% | outcome [5] | outcome [6] | outcome [7] | outcome [8]
active: growth inhibition [4] 83%

CN(C(=O)Cc1ccc(Cl)cc1)C1CCN(CCCCCNC(=O)/C=C/c2ccc(Cl)c(Cl)c2)CC1
active: inhibition [2] 69% | growth inhibition [4] 83%
inactive: growth inhibition [1] 16% | inhibition [3] -6% | outcome [5] | outcome [6] | outcome [7] | outcome [8]

COc1ccc(NC(=O)[C@H](CC(C)C)Nc2cc(C)nc(NCCc3ccccc3)n2)cc1
inactive: inhibition [2] 13% | inhibition [3] -2% | outcome [5] | outcome [6] | outcome [7] | outcome [8]
active: growth inhibition [1] 74% | growth inhibition [4] 101%

O=C(C=Cc1ccc(-c2ccccc2)cc1)N1CCC(CCN2CCC(c3c[nH]c4ccccc34)CC2)CC1
active: growth inhibition [4] 87%
inactive: growth inhibition [1] 16% | inhibition [2] 44% | inhibition [3] 2% | outcome [5] | outcome [6] | outcome [7] | outcome [8]
